From PubChem BioAssay
Only some compounds are listed: those with a hit (about 7.3% of all), similar ones and a draw of the others.
AmpC inh no detg: blocks E. coli AmpC beta-lactamase in detergent-free assay; AmpC nitrocefin hydrolysis, absorbance 480 nm, 0.0001% Triton; Potency, µM (highest dose often 57.1 µM), without a hit: at the top dose activity change, negative = inhibition, usual class: inhibitors; 330,000 compounds, 0.52% hits; AID 485341;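 note: potency is the fitted concentration of half-maximal effect; plate controls were no compound for no effect and no enzyme for full effect; nearly all actives have a fitted effect of over 20% in size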
Target sequence (P00811 whole entry, looked up): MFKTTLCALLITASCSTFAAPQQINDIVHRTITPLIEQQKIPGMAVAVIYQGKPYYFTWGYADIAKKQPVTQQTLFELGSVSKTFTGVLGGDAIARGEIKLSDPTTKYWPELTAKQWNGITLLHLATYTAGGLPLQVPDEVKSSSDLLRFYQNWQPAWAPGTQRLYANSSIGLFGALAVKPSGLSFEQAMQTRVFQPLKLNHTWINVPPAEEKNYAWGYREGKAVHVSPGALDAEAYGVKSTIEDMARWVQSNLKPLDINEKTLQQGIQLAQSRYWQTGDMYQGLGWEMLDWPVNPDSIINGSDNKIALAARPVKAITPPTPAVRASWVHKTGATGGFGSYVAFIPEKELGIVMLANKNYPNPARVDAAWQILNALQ
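20 mM phosphate pH 7.0 + 0.01% (detergent screen) or 0.0001% Triton X-100; 5.3 nM AmpC reagent; cpd preinc 15 min RT; nitrocefin (800 uM stock) to start; A480 q20 s × 4 min; Activity was normalised to no-enzyme and no-compound control wells.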
AmpC inh detg: AmpC beta-lactamase inhibition with detergent present; P00811; AmpC hydrolysis of nitrocefin, absorbance 480 nm, 0.01% Triton; Potency, µM (top dose mostly 114 µM), inactives show top-dose activity change, negative = inhibition, usual class: inhibitors; 370,000 compounds, 0.041% hits; AID 485294;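 note: potency is the fitted concentration of half-maximal effect; 0% = no-compound wells and -100% = no-enzyme wells; nearly all actives have a fitted effect of over 25% in size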
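20 mM phosphate pH 7.0 + 0.01% (detergent screen) or 0.0001% Triton X-100; 5.3 nM AmpC reagent; cpd preinc 15 min RT; nitrocefin (800 uM stock) to start; A480 q20 s × 4 min; Activity was normalised to no-enzyme and no-compound control wells.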
HCMV antiviral: human cytomegalovirus inhibition. HFF cells, HCMV-luciferase reporter, 72 h; active compounds read low. activity change, negative = inhibition, % at 57.5 µM. 410,000 compounds, 4.5% hits; in the data active = activity change below about -60%; inconclusive = no clear call, values can overlap the other calls; inactive = above about -39%
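After 16 h attachment at 37C, HFF cells received test compound and HCMV-luciferase (1 PFU/cell); reporter luminescence read 72 h later, data normalized against buffer-only and known inhibitor Salinomycin.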
FMDV inh: blocks foot and mouth disease virus; FMDV antiviral cell-based qHTS; Potency, µM (titrated, usually from 57.9 µM), for the others: at the top dose activity change, negative = inhibition, actives largely listed as inhibitors; 410,000 compounds, 1.2% hits; AID 1159524; calls by dose curve; tested in HEK293T cells; note: read-out not given here; potency is the fitted concentration of half-maximal effect; nearly all actives have a fitted effect of over 45% in size
HCV inh: HCV inhibition | Potency, µM (top dose mostly 41.8 µM), inactives show top-dose activity change, negative = inhibition, hits mostly inhibitors | 340,000 compounds, 3.4% hits | Huh7.5.1 HCVcc-Cre infection, luciferase reporter, 44 h; note: potency is the fitted concentration of half-maximal effect
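Infectious HCVcc-Cre (~0.5 moi) was added to cells just after compound, with cells seeded 4 h earlier at 1,000 per well. Luciferase activity after 44 h culture reported infection; substrate was incubated 15 min at room temperature before reading.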
The depositor's hits bear a star; ! = not active in a repeat; [ ] = another dose, or the depositor's remark. Unless noted, calls come from the whole dose curve; as a rule, active = well fitted curve in the direction sought with a large enough effect; inconclusive = small, poorly fitted or top-dose-only effect, or another doubt; inactive = no such curve, though single readings can be large; an effect the other way counts as inactive or inconclusive. Unless noted, % is set by controls: 0 for no effect and ±100 for the full control effect.

`Cc1cc(C)c(NC(=O)c2sc3nc(C)[nH]c(=O)c3c2C)c(C)c1` gave AmpC inh no detg -12%, AmpC inh detg 7% and HCMV antiviral 96.
`CCOc1ccccc1Nc1cc(C)nc2ccc(C)cc12` gave HCMV antiviral inconclusive, FMDV inh inconclusive and HCV inh 6.3µM*.
For CCc1c(C)nc2ncnn2c1N1CCN(S(=O)(=O)c2ccc(OC)cc2)CC1 the results were AmpC inh no detg -15%, AmpC inh detg -4%, HCMV antiviral -72*, FMDV inh -30% and HCV inh 1.8µM*.
O=C(Cn1ncc2c3ccccc3n(Cc3cccc(Cl)c3)c2c1=O)NCCCN1CCCCC1 was read as AmpC inh detg 15%, HCMV antiviral 6 and FMDV inh -9%.
Screening CSc1ccccc1OCc1cc(C(=O)N2CCc3c(Cl)cccc3C2)no1 returned AmpC inh no detg -22%, AmpC inh detg 5%, HCMV antiviral inconclusive, FMDV inh -24% and HCV inh 13µM*.
`CCCCNC(=O)NS(=O)(=O)c1ccc(NC(=O)C(NC(N)=O)C(C)CC)cc1` (stereo not drawn) gave AmpC inh no detg -20%, AmpC inh detg -8%, HCMV antiviral 29, FMDV inh 22% and HCV inh 6%.
For CCCN(CC(=O)Nc1ccccc1OC)C(=O)c1ccc2[nH]c3c(c2c1)CC(C)CC3 (stereo not drawn) the results were AmpC inh no detg -6%, AmpC inh detg -5%, HCMV antiviral -4, FMDV inh inconclusive and HCV inh 7.9µM*.
Cc1ccc(-c2nnc(Nc3ccc(O)cc3)c3ccccc23)cc1S(=O)(=O)N1CCOCC1 was read as AmpC inh detg 12%, HCMV antiviral -88* and FMDV inh inconclusive.
`Cc1ccc(CCNC(=O)c2c[nH]c3ccc(S(=O)(=O)Nc4ccc(C)cc4C)cc3c2=O)cc1` gave AmpC inh no detg -58%, AmpC inh detg -2%, HCMV antiviral inconclusive and FMDV inh -18%.
`Cc1ccccc1C1=NOC2CN(C(=O)COc3ccccc3)CC12` (stereo not drawn) gave HCMV antiviral -23.
Screening CCOc1ccccc1C(=O)Nc1nn[nH]n1 returned AmpC inh no detg -9%, AmpC inh detg 0%, HCMV antiviral inconclusive, FMDV inh -6% and HCV inh 3.2µM*.
CC(=O)Nc1ccc(S(=O)(=O)Nc2ccc(Cl)cn2)cc1 was read as AmpC inh no detg -4%, AmpC inh detg -17%, HCMV antiviral -1, FMDV inh 5% and HCV inh -16%.
`Cc1c(P(=O)(c2ccccc2)c2ccccc2)c2ccccc2n1C` gave HCMV antiviral 5 and FMDV inh -27%.
Screening Cc1cc(Cl)c(S(=O)(=O)Nc2ccon2)cc1OCC(=O)NC1CCCCC1 returned AmpC inh no detg 0.22µM*, AmpC inh detg -1%, HCMV antiviral 14, FMDV inh 0% and HCV inh 1%.
`COc1cc(/C=C(/C)[N+](=O)[O-])ccc1OCc1ccccc1Cl` gave AmpC inh no detg -25%, AmpC inh detg -13%, FMDV inh 22µM* and HCV inh inconclusive.
`CC(=O)Nc1ccc(NC(=O)C2CCN(c3ccc(C(F)(F)F)cn3)CC2)cc1` gave AmpC inh no detg -2%, AmpC inh detg 6%, HCMV antiviral -67*, FMDV inh -27% and HCV inh 13µM*.
CCC(C)Sc1ccc([C@@H]2[C@H]3C(=O)N(C)C(=O)[C@H]3[C@]3(C(=O)OC)CCCN23)cc1 (stereo partly drawn) was read as AmpC inh no detg 174%, HCMV antiviral -13, FMDV inh 0% and HCV inh 2%.
For O=C(Cn1ncc(Cl)c(Cl)c1=O)NC1CCCCC1 the results were AmpC inh no detg -18%, AmpC inh detg 7%, HCMV antiviral 0, FMDV inh 35µM* and HCV inh 2.8µM*.
COc1cccc2cc(-c3nc4ccc(C)cc4[nH]3)c(=O)oc12 was read as AmpC inh detg 8%, HCMV antiviral 46 and FMDV inh 45%.
Cc1ccc(C(=O)CC(=O)c2cc(Cl)ccc2O)cc1 was read as AmpC inh no detg -45%, AmpC inh detg -2%, HCMV antiviral inconclusive, FMDV inh 74% and HCV inh 13µM*.
For Cc1cccc(N2CCN(S(=O)(=O)c3ccc4c(c3)CC(C)N4C(=O)C3CC3)CC2)c1C (stereo not drawn) the results were AmpC inh no detg 3%, AmpC inh detg -14%, HCMV antiviral -61*, FMDV inh inconclusive and HCV inh inconclusive.
`Cc1cc(C(=O)OC(C(=O)Nc2cccc(C(F)(F)F)c2)c2ccccc2)c(C)o1` (stereo not drawn) gave AmpC inh no detg -28%, AmpC inh detg inconclusive, HCMV antiviral 12, FMDV inh -15% and HCV inh inconclusive.
Screening Cc1nn(-c2ccccc2)c(C)c1/C=N/NC(=O)c1cc(C23CC4CC(CC(C4)C2)C3)[nH]n1 returned AmpC inh no detg -11%, AmpC inh detg 5%, HCMV antiviral 2, FMDV inh inconclusive and HCV inh 10µM*.
`Cc1cc(N2CCCC2=O)ccc1S(=O)(=O)NCCOc1ccccc1` gave AmpC inh no detg -14%, AmpC inh detg 1%, HCMV antiviral -68*, FMDV inh -1% and HCV inh inconclusive.
For Cc1[nH]c2ccc3ncccc3c2c1C the results were AmpC inh no detg -12%, AmpC inh detg 8%, HCMV antiviral -3, FMDV inh 28% and HCV inh 11µM*.
For COC(=O)[C@@H]1[C@@H](CO)[C@@H]2Cn3c(ccc(Br)c3=O)[C@@H]2N1Cc1cccc(F)c1 the results were HCMV antiviral -3.
Screening CN1CCC(=C2c3ccccc3CC(=O)c3sccc32)CC1 returned AmpC inh no detg -4%, AmpC inh detg -3%, HCMV antiviral -65*!, FMDV inh inconclusive and HCV inh inconclusive.
CN1CCC(Nc2nc(Br)cnc2N)CC1 was read as HCMV antiviral 10.
CN1C(=O)C(=O)/C(=C(/O)c2ccc(Br)cc2)C1c1ccccc1F (stereo not drawn) was read as AmpC inh no detg -7%, AmpC inh detg -12%, HCMV antiviral 20, FMDV inh -16% and HCV inh 4%.
For O=S(=O)(Nc1cccc(-c2cn3c(n2)SCC3)c1)c1ccccc1 the results were AmpC inh no detg inconclusive, AmpC inh detg -4%, HCMV antiviral 8, FMDV inh 13% and HCV inh 8%.
